SW480 rerep = DNA re-replication induction in SW480 cells; SW480 DNA re-replication, Hoechst DNA content imaging, 48 h; hit rate 1.8% among 340,000; Potency, µM (series often up to 46.1 µM), for the others: at the top dose re-replication activation, most hits filed as activators; AID 624297; further: % of control where 0% means no effect; nearly all actives have a fitted effect of over 55% in size
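Treated cells incubate 48 hr (37 C, 5% CO2), are stained 40 min with Hoechst, and nuclear fluorescence is enumerated; a rise in nuclei with high DNA signal marks re-replication.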
KB-3-1 tox = kills parental KB-3-1 adenocarcinoma cells; KB-3-1 viability, CellTiter-Glo ATP luminescence, 72 h; Potency, µM (doses to about 46.1 µM), most hits filed as cytotoxic; hit rate 1.4% among 400,000; further: on the % scale 0 is the no-effect control and ±100 the full control effect; nearly all actives have a fitted effect of over 60% in size
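Screening of KB-3-1 cells (DMEM, 10% FBS, phenol-red free) ran from lowest to highest compound concentration; after 72 h at 37 °C viability was read luminescently and curves fitted.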
ELG1 DNA repair = blocks ELG1-dependent DNA repair in HEK293T cells; hit rate 2.3% among 330,000; AID 504467; Potency, µM (top dose mostly 46.1 µM), for the others: top-dose activity change, negative = inhibition, actives largely listed as inhibitors; HEK293T ELG1-luciferase reporter, luminescence, 16 h; DNA damage induced by 5-fluorouridine; further: on the % scale 0 is the no-effect control and ±100 the full control effect; nearly all actives have a fitted effect of over 55% in size
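HEK293T cells expressing luciferase-tagged ELG1 (2,000/well) received 5-Fluorouridine plus compound or DMSO for 16 hr at 37 °C. Luciferase was read by ONE-Glo luminescence after 30 min at room temperature.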
MCF10A rereplic = inducers of DNA re-replication in MCF 10A breast cells; MCF 10A DNA re-replication, Hoechst nuclear intensity, 48 h; Potency, µM (titrated, usually from 46.1 µM), inactives show top-dose activity, positive = re-replication, hits mostly activators; hit rate 2.9% among 350,000; further: % of control where 0% means no effect; nearly all actives have a fitted effect of over 50% in size
KB-V1 MDR tox = kills drug-selected multidrug resistant KB-V1 cells; KB-V1 MDR cells viability, CellTiter-Glo, 72 h; Potency, µM (doses to about 46.1 µM), usual class: cytotoxic; hit rate 3.4% among 400,000; AID 1347076; further: on the % scale 0 is the no-effect control and ±100 the full control effect; nearly all actives have a fitted effect of over 60% in size
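Cytotoxicity toward P-gp-expressing KB-V1 cells was determined as loss of CellTiter-Glo luminescence after 72 h at 37 degrees C. Compounds were tested in quantitative HTS format across a concentration range, with curves fitted to normalized data.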
The depositor's hits bear a star; i = inactive; u = inconclusive; x = no result given. Shown are actives, neighbours in structure and some others; about 8.1% of the full set was active somewhere. The call rests on the fitted dose curve; in most records, active means well fitted curve in the direction sought with a large enough effect; inconclusive means small, poorly fitted or top-dose-only effect, or another doubt; inactive means no such curve, though single readings can be large; an effect the other way counts as inactive or inconclusive. Potency means the concentration at half of the fitted maximal effect.

SMILES | SW480 rerep | KB-3-1 tox | ELG1 DNA repair | MCF10A rereplic | KB-V1 MDR tox
CC(C)(C)NC(=O)Nc1ccc(Br)cc1 | 8% | i | u | 5% | i
O=C1CCNc2ccc(-c3ccccc3)cc21 | 26% | i | u | 23µM* | i
Cc1ccc(NS(=O)(=O)c2cccc(C(=O)NCC(c3ccco3)N3CCCC3)c2)cc1 (centres undefined) | u | i | -6% | 12µM* | i
COCCCn1c(N)c(-c2nc3ccccc3n2C)c2nc3ccccc3nc21 | u | i | u | 23µM* | i
CC(=O)c1cccc(NS(=O)(=O)c2ccc3c(c2)oc(=O)n3C)c1 | -3% | u | -18% | 1% | 16µM*
CCN(CC)S(=O)(=O)c1ccc(NC(=O)Nc2cccc(C(F)(F)F)c2)cc1 | 28% | 9.2µM* | u | u | 13µM*
Cc1ccc(C(c2nnnn2C2CCCC2)N2CCc3ccccc32)cc1 (centres undefined) | -8% | i | 11% | u | 21µM*
CSCC[C@H](NC(=O)OC(C)(C)C)c1nnc(SCC(=O)N(C)C)o1 | 3% | i | 8% | -4% | i
Cc1c(CN(C)C)c2c(n1Cc1ccccc1)C(=O)c1ccc(Br)cc1-2 | u | u | -19% | u | 23µM*
Cc1cc(Cl)ccc1OCCCC(=O)OCC(N)=O | -4% | i | -7% | 7% | i
COc1ccc(-c2sc3ccc(OC)cc3c2-c2ccc(OC)nc2)cc1 | 10% | i | u | u | i
Clc1ccc(C2Nc3ccccc3-n3cccc32)cc1 (centres undefined) | u | i | u | 16µM* | i
Cc1nc2ccccc2c2oc(C(=O)N3CCN(C(=O)c4ccco4)CC3)cc12 | -3% | i | u | 15% | u
Cn1c(=O)n(Cc2ccccc2)c(=O)c2c1nc1n2CCCN1CCc1ccccc1 | 4% | i | 23µM* | u | 2.3µM*
O=C1C(=Cc2ccccc2[N+](=O)[O-])Cc2ccccc21 | x | i | x | x | u
COc1ccc(S(=O)(=O)N2CCOCC2)cc1NC(=O)CSc1nc(C)c(C)c(C)n1 | -8% | i | -25% | -26% | i
COc1ccc(NC(=O)Cc2ccc(C)c(C)c2)cc1S(=O)(=O)N1CCCCC1 | -5% | u | 26µM* | 0% | 9.2µM*
O=[N+]([O-])c1ccc(C(O)C(CO)NC(=S)Nc2ccccc2)cc1 (centres undefined) | -2% | i | 8.2µM* | -1% | i
CC(Sc1nc(N)c2c3c(sc2n1)CSC(C)(C)C3)C(=O)Nc1ccccc1 (centres undefined) | u | u | u | u | 21µM*
COC(=O)[C@@]12C[C@@H](CC(=O)NCc3cccc4ccccc34)C(=O)N(Cc3cccc4ccccc34)C1=CCC(C)(C)C2 | x | i | x | x | u
CCc1ccccc1OCC(=O)NC1CCCC1 | -7% | i | 18% | 2% | 13µM*
CC1=C(O)C(=O)C(C2=C(O)C(=O)C(C)=C(O)C2=O)=C(O)C1=O | -11% | u | x | 0% | u
Cc1ccc(NC(=O)CN2CCN(Cc3ccccc3)CC2)c(Br)c1 | u | i | 21µM* | u | i
Oc1ccccc1C=NC1=NN(c2cccc(C(F)(F)F)c2)CC1 | u | i | 5% | 19% | i
CCCCc1nc2ccccc2c(=O)n1NC(=O)c1c(O)c2ccccc2n(C)c1=O | u | 13µM* | 1% | 9% | u
Cc1csc(NC(=O)c2cccc(S(=O)(=O)N3CCCCC3)c2)n1 | -3% | i | u | 7% | i
O=C(c1cccc([N+](=O)[O-])c1)N1CCCC(C(=O)N2CCc3ccccc3C2)C1 (centres undefined) | -1% | i | 15% | -3% | i
Cc1ccc(Nc2nc(-c3c(C)nc4ncccn34)cs2)cc1 | 0.058µM* | 0.0058µM* | 5% | u | 0.33µM*
